A number with no mark means an inactive call. Calls follow the shape of the full dose curve.
Molecular target: Acetylcholinesterase (Homo sapiens) (UniProt P22303)
Assay: Acetylcholinesterase (AChE) small molecule antagonists: enzyme-based qHTS assay with human liver microsomes (AID 1347399); also: nearly all actives have a fitted effect of over 60% in size
Conditions: Potency: qHTS inhibition; outcome: qHTS inhibition; series mostly up to 115 µM; activity change, negative = inhibition: at the top concentration
Outline: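 Recombinant human AChE (50 mU/mL in the enzyme mix) and human liver microsomes (0.25 mg/mL final) were preincubated with compound and NADPH (0.25 mg/mL final) for 30 min at 37 C. Acetylthiocholine/DTNB was then added; thiocholine was read colorimetrically after 10 min at room temperature.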
% is scaled to controls: 0 for no effect and ±100 for the full control effect.

Sequence of Acetylcholinesterase (Homo sapiens) (P22303 whole entry, looked up): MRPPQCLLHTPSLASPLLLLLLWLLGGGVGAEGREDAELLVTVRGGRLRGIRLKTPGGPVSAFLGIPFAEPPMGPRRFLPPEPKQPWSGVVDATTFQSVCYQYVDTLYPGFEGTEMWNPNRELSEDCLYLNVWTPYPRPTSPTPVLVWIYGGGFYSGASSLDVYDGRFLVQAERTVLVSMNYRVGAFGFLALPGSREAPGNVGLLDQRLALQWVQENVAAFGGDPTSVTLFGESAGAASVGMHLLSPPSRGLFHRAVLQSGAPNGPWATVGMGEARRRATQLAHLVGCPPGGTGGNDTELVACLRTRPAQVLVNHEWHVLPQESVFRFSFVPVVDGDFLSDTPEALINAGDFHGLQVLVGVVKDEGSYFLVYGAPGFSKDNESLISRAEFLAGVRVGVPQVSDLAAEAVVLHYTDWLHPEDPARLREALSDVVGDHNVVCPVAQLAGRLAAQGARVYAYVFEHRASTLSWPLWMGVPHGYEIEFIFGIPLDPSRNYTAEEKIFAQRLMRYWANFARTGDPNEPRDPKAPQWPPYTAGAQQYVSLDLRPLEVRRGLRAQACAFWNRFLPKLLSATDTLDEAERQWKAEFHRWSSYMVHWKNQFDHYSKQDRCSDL

In order of falling “activity change, negative = inhibition” value:
1. CC1=C(C)C(=O)C(CCCCC#CCCCC#CCO)=C(C)C1=O  0.147% [at 53 µM]
2. CCCOC(C(=O)OC1CCN(C)CC1)(c1ccccc1)c1ccccc1  -0.14% [at 53 µM]
3. CC(=O)OCC(=O)[C@@]1(O)CC[C@H]2[C@@H]3CCC4=CC(=O)C=C[C@]4(C)[C@@]3(F)[C@@H](O)C[C@@]21C  -0.317% [at 53 µM]
4. CN(C)CCOc1ccccc1Cc1ccccc1  -0.335% [at 53 µM]
5. CCN1CCN(C(=O)N[C@@H](C(=O)N[C@@H]2C(=O)N3C(C(=O)O)=C(CSc4nnnn4C)CS[C@H]23)c2ccc(O)cc2)C(=O)C1=O  -0.621% [at 53 µM]
6. CC[N+](C)(CC)CCOC(=O)C1c2ccccc2Oc2ccccc21  -0.926% [at 53 µM]
7. CCO[C@H](Cc1ccc(OCCc2ccc(OS(C)(=O)=O)cc2)cc1)C(=O)O  -1.03% [at 53 µM]
8. CCC(=O)Oc1ccc2c(c1)CC[C@@H]1[C@@H]2CC[C@@]2(C)[C@H]1C[C@@H](OC(=O)CC)[C@@H]2OC(=O)CC  -1.54% [at 53 µM]
9. CCCC(C(=O)OCCN(CC)CC)(c1ccccc1)c1ccccc1  -1.92% [at 53 µM]

In order of falling “activity change, negative = inhibition” value:
1. O=C(Nc1ccc2c(O)c(N=Nc3ccc(N=Nc4ccc(S(=O)(=O)O)cc4)cc3)c(S(=O)(=O)O)cc2c1)c1ccccc1  29.5%
2. CCCCNCCCC  2.73%
3. Cc1ccc(O)c(N)c1  0.508%
4. N#Cc1ccc(C/C(=N/NC(=O)Nc2ccc(OC(F)(F)F)cc2)c2cccc(C(F)(F)F)c2)cc1  -0.158%
5. C(/C=C/C=C/Nc1ccccc1)=Nc1ccccc1  -0.762%
6. O=C(Cl)c1cc(C(=O)Cl)cc(C(=O)Cl)c1  -2.89%

`O=S(=O)(O)c1cc(S(=O)(=O)O)c2ccc3c(S(=O)(=O)O)cc(S(=O)(=O)O)c4ccc1c2c43` was tested, and the activity change, negative = inhibition was 2.76% [at 23.6 µM].

— PubChem BioAssay (Tox21)
